The record followed here is ChEMBL document CHEMBL1961873, “Compounds: GSK PKIS; Assays: Nanosyn kinase panel” (2012).

One assay deals with T1, Non-receptor tyrosine-protein kinase TNK1 (Homo sapiens) (UniProt Q13470).
T1 sequence (whole entry): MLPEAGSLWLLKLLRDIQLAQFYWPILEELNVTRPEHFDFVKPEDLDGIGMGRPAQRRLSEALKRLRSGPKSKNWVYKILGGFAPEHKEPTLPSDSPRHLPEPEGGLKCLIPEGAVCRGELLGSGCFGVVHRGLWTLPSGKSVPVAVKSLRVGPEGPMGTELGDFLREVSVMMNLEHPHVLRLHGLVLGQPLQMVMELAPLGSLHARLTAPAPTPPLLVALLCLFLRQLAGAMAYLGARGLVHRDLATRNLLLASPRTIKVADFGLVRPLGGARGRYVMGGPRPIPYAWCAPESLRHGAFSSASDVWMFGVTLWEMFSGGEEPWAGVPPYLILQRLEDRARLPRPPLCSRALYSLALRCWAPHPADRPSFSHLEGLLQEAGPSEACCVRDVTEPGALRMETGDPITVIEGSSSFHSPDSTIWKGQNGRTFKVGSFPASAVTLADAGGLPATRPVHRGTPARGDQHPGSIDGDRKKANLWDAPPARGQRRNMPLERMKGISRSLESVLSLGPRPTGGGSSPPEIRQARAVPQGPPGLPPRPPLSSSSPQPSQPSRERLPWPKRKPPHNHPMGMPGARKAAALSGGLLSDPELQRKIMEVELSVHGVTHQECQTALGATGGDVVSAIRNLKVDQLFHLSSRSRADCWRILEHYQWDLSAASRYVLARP
The following applies: at 0.1 µM.
For the compound `CS(=O)(=O)Nc1cccc(-c2ccc3c(NC(=O)C4CC4)n[nH]c3c2)c1`, the inhibition worked out at 2.45%.
Still for that read-out and setting: with `Cc1ccc2c(c1)/C(=N/Nc1ccc(S(N)(=O)=O)cc1)C(=O)N2` the figure was -2.23%; with `O=C1Nc2ccccc2/C1=C/Nc1ccc2[nH]c(=O)[nH]c2c1`, 4.65%; with `C[C@@H](Oc1cc(-n2cnc3ccc(OC[C@@H](O)CO)cc32)sc1C(N)=O)c1ccccc1Cl`, -0.47%.
Regarding `Cc1cc(-c2ccccn2)cc(C)c1/C=C/c1cncc(-c2nn[nH]n2)c1`, the inhibition was found to be 9.02%.
`NS(=O)(=O)c1ccc(Nc2cc(-c3cccc(O)c3)n[nH]2)cc1`: the inhibition is 4.11%.
Same read-out and setting: the same measure for `Cc1ccc(C(=O)NC2CC2)cc1-c1ccc2[nH]ncc2c1`: -1.01%; for `COC(=O)Nc1nc2cc(Oc3ccc(NC(=O)Nc4cccc(Br)c4)cc3)ccc2[nH]1`: 3.04%; for `COc1ccc(-c2nn3ncccc3c2-c2ccnc(Nc3cccc(C(F)(F)F)c3)n2)cc1`: 7.47%.
Regarding `[O-][S+]1CCN(Cc2ccc(-c3ccc4ncnc(Nc5ccc(OCc6ccccc6)c(Cl)c5)c4c3)o2)CC1`, the inhibition is -0.33%.
For the compound `CS(=O)(=O)CCNCc1nc(-c2ccc3ncnc(Nc4ccc(OCc5cccc(C(F)(F)F)c5)cc4)c3c2)cs1`, the inhibition was determined as 0.85%.
`CN(C)c1cc2c(Nc3ccc4c(cnn4Cc4ccccc4)c3)ncnc2cn1`: the inhibition is 3.66%.
Still for that read-out and setting: with `Oc1cccc(-c2nc(-c3ccccc3)[nH]c2-c2ccncc2)c1` the figure was 3.62%; with `Cc1ccc(O)cc1Nc1ccnc2ccc(S(C)(=O)=O)cc12`, 4.13%.
Take `CCS(=O)(=O)c1ccc(OC)c(Nc2nccc(N(C)c3ccc4c(C)n[nH]c4c3)n2)c1`: the inhibition was determined as 40%.
Turning to `NS(=O)(=O)c1cccc(-c2cc3ccncc3cc2OCc2ccccc2)c1`, the inhibition was found to be 1.24%.
Still for that read-out and setting: with `COc1cc2ncnc(Nc3ccc4c(cnn4Cc4ccccc4)c3)c2cc1OC` the figure was 7.1%.
For `COc1cc(Nc2nccc(-c3cnn4ncccc34)n2)cc(OC)c1`, the inhibition was determined as 26.8%.
With `ON=C1CCc2cc(-c3nc(C4CCNCC4)[nH]c3-c3ccncc3)ccc21`, the inhibition is -4.28%.
Still for that read-out and setting: the same measure for `COc1cc2ncnc(Nc3ccc(C)c(O)c3)c2cc1OC`: 5.34%.
Same read-out and setting: with `O=S(=O)(CCOCc1ccc(-c2ccc3ncnc(Nc4ccc(OCc5cccc(F)c5)c(Cl)c4)c3c2)o1)c1ccccc1` the figure was 1.59%.
Regarding `FC(F)(F)c1ccc(-c2nn3ncccc3c2-c2ccnc(Nc3ccc4c(c3)OCCO4)n2)cc1`, the inhibition is 6.18%.
On to `O=C(Nc1ccc(Oc2ccc3[nH]c(NC(=O)c4ccco4)nc3c2)cc1)Nc1cc(C(F)(F)F)ccc1F`, for which the inhibition is 9.16%.
In the case of `NC(=O)c1sc(-n2cnc3ccccc32)cc1OCc1ccccc1Br`, the inhibition was determined as 2.8%.
Same read-out and setting: with `CCCN1CCCC(c2ccc(Nc3nc(Nc4cc(F)ccc4C(N)=O)c4cc[nH]c4n3)c(OC)c2)C1` (stereo unspecified) the figure was 41.2%; with `COc1ccc2ncnc(Nc3ccc(OCc4ccccc4)cc3)c2c1`, 2.34%.
`CCn1c(-c2nonc2N)nc2c(C#CC(C)(C)O)nc(OCCNC)cc21`: the inhibition was 0.64%.
Turning to `NS(=O)(=O)c1ccc(-c2cc3ccncc3cc2OCc2ccccc2)cc1`, the inhibition stood at 3.48%.
As for `COC(=O)c1ccc2c(c1)C(=Cc1cc(Br)c(O)c(Br)c1)C(=O)N2`, the inhibition is 25.5%.
For `Nc1nccc(C#Cc2cncnc2Nc2ccc(OCc3cccc(F)c3)c(Cl)c2)n1`, the inhibition amounted to 5.1%.
Same read-out and setting: with `Cc1ccc2c(-c3ccnc(Nc4ccc5c(c4)OCCO5)n3)c(-c3ccc(C(F)(F)F)cc3)nn2n1` the figure was -0.74%; with `Nc1nccc(-c2c(-c3ccc(F)cc3)ncn2CCCN2CCOCC2)n1`, 1.92%.
In the case of `COc1cc(/C=N/Nc2ncnc3c2cnn3C(C)C)ccc1O`, the inhibition was found to be 1.37%.

The next assay has as its target T1, Non-receptor tyrosine-protein kinase TNK1 (Homo sapiens). The following applies: at 1 µM.
As for `CS(=O)(=O)Nc1cccc(-c2ccc3c(NC(=O)C4CC4)n[nH]c3c2)c1`, the inhibition was -6.75%.
For the compound `Cc1ccc2c(c1)/C(=N/Nc1ccc(S(N)(=O)=O)cc1)C(=O)N2`, the inhibition was found to be 3.63%.
Same read-out and setting: with `O=C1Nc2ccccc2/C1=C/Nc1ccc2[nH]c(=O)[nH]c2c1` the figure was 21.3%; with `C[C@@H](Oc1cc(-n2cnc3ccc(OC[C@@H](O)CO)cc32)sc1C(N)=O)c1ccccc1Cl`, 18.2%; with `Cc1cc(-c2ccccn2)cc(C)c1/C=C/c1cncc(-c2nn[nH]n2)c1`, 50.8%.
As to `NS(=O)(=O)c1ccc(Nc2cc(-c3cccc(O)c3)n[nH]2)cc1`, the inhibition was found to be 7.43%.
For `Cc1ccc(C(=O)NC2CC2)cc1-c1ccc2[nH]ncc2c1`, the inhibition was determined as 4.02%.
On to `COC(=O)Nc1nc2cc(Oc3ccc(NC(=O)Nc4cccc(Br)c4)cc3)ccc2[nH]1`, for which the inhibition was found to be 8.8%.
Consider `COc1ccc(-c2nn3ncccc3c2-c2ccnc(Nc3cccc(C(F)(F)F)c3)n2)cc1`, for which the inhibition was 9.47%.
For the compound `[O-][S+]1CCN(Cc2ccc(-c3ccc4ncnc(Nc5ccc(OCc6ccccc6)c(Cl)c5)c4c3)o2)CC1`, the inhibition was 9.61%.
Still for that read-out and setting: the same measure for `CS(=O)(=O)CCNCc1nc(-c2ccc3ncnc(Nc4ccc(OCc5cccc(C(F)(F)F)c5)cc4)c3c2)cs1`: 2.82%; for `CN(C)c1cc2c(Nc3ccc4c(cnn4Cc4ccccc4)c3)ncnc2cn1`: 14.7%.
Same read-out and setting: with `Oc1cccc(-c2nc(-c3ccccc3)[nH]c2-c2ccncc2)c1` the figure was 12.3%; with `Cc1ccc(O)cc1Nc1ccnc2ccc(S(C)(=O)=O)cc12`, 13.7%.
Turning to `CCS(=O)(=O)c1ccc(OC)c(Nc2nccc(N(C)c3ccc4c(C)n[nH]c4c3)n2)c1`, the inhibition was found to be 82.5%.
For the compound `NS(=O)(=O)c1cccc(-c2cc3ccncc3cc2OCc2ccccc2)c1`, the inhibition worked out at 4.7%.
The same measure, in the same setting: the same measure for `COc1cc2ncnc(Nc3ccc4c(cnn4Cc4ccccc4)c3)c2cc1OC`: 35.6%.
Turning to `COc1cc(Nc2nccc(-c3cnn4ncccc34)n2)cc(OC)c1`, the inhibition was 64.4%.
Take `ON=C1CCc2cc(-c3nc(C4CCNCC4)[nH]c3-c3ccncc3)ccc21`: the inhibition is -5.17%.
For the compound `COc1cc2ncnc(Nc3ccc(C)c(O)c3)c2cc1OC`, the inhibition was 23.8%.
The same measure, in the same setting: with `O=S(=O)(CCOCc1ccc(-c2ccc3ncnc(Nc4ccc(OCc5cccc(F)c5)c(Cl)c4)c3c2)o1)c1ccccc1` the figure was 5.35%; with `FC(F)(F)c1ccc(-c2nn3ncccc3c2-c2ccnc(Nc3ccc4c(c3)OCCO4)n2)cc1`, 22.2%.
In the case of `O=C(Nc1ccc(Oc2ccc3[nH]c(NC(=O)c4ccco4)nc3c2)cc1)Nc1cc(C(F)(F)F)ccc1F`, the inhibition stood at 58.6%.
Same read-out and setting: with `NC(=O)c1sc(-n2cnc3ccccc32)cc1OCc1ccccc1Br` the figure was 18.9%; with `CCCN1CCCC(c2ccc(Nc3nc(Nc4cc(F)ccc4C(N)=O)c4cc[nH]c4n3)c(OC)c2)C1` (stereo unspecified), 81%.
As for `COc1ccc2ncnc(Nc3ccc(OCc4ccccc4)cc3)c2c1`, the inhibition was found to be 12.3%.
As to `CCn1c(-c2nonc2N)nc2c(C#CC(C)(C)O)nc(OCCNC)cc21`, the inhibition amounted to 3.22%.
In the case of `NS(=O)(=O)c1ccc(-c2cc3ccncc3cc2OCc2ccccc2)cc1`, the inhibition turned out to be 16%.
Regarding `COC(=O)c1ccc2c(c1)C(=Cc1cc(Br)c(O)c(Br)c1)C(=O)N2`, the inhibition is 70.2%.
Turning to `Nc1nccc(C#Cc2cncnc2Nc2ccc(OCc3cccc(F)c3)c(Cl)c2)n1`, the inhibition came to 8.89%.
Regarding `Cc1ccc2c(-c3ccnc(Nc4ccc5c(c4)OCCO5)n3)c(-c3ccc(C(F)(F)F)cc3)nn2n1`, the inhibition worked out at 2.22%.
With `Nc1nccc(-c2c(-c3ccc(F)cc3)ncn2CCCN2CCOCC2)n1`, the inhibition worked out at 5.56%.
Turning to `COc1cc(/C=N/Nc2ncnc3c2cnn3C(C)C)ccc1O`, the inhibition was found to be 7.79%.

The inhibition is the relative decrease from the control value, in per cent.
